Results filed as inconclusive are left out. A number with no mark means an inactive call. Activity calls are given as the source filed them. Calls come from the whole dose curve; as a rule, active = well fitted cell-killing curve with a large enough effect; inconclusive = small, poorly fitted or top-dose-only effect; inactive = no such curve, though single readings can be large or run the other way.
% is set by controls: 0 for no effect and ±100 for the full control effect; potency is the fitted concentration of half-maximal effect.

This experiment is described as follows: qHTS of pediatric cancer cell lines to identify multiple opportunities for drug repurposing: Primary screen for Saos-2 cells (AID 1347097). Note: nearly all actives have a fitted effect of over 40% in size. Conditions: Saos-2 viability, CellTiter-Glo ATP luminescence, 48 h; series mostly up to 46 µM; activity change, negative = cytotoxic: at the top concentration. The text has this:
Drug repurposing or repositioning has been offered as a strategy for drug development in oncology programs. This approach has special potential for childhood cancers and other rare or orphan diseases, where the expected return on new drug development has been a disincentive to pharmaceuticals. […] In this project we exploit the poly-pharmacology of drugs to discover new indications via phenotypic screening of a panel of 19 well-characterized cell lines derived from solid tumors seen in children and adolescents. The goal is to identify approved drugs with previously unrecognized anticancer properties that has the potential to reveal new mechanisms and biological processes involved in carcinogenesis or drug resistance. We employed a titration-based paradigm (quantitative high-throughput screening or qHTS), where all compounds were tested at multiple concentrations for their effect on cell viability. Concentration-response curves (CRCs) were derived directly from the primary screen, and both potency and efficacy values were used to identify compounds with robust bioactivity profiles. We screened the NIH Chemical Genomics Center (NCGC) Pharmaceutical Collection (NPC) and Mechanism Interrogation Plate (MIPE) small molecule collections of approved and investigational compounds against these cell lines; and measured metabolically active cells after 48 hours of compound treatment as a proxy for cell viability. […] Assay Submitter: Nathalia J. Martinez, National Center for Advancing Translational Sciences, National Institutes of Health, Rockville, MD, USA; email: natalia.martinez@nih.gov Shen, M et al. Quantitative high-throughput phenotypic screening of pediatric cancer cell lines identifies multiple opportunities for drug repurposing. Oncotarget 2017 Dec 19;9(4):4758-4772. PMID 29435139.
The cells were obtained from University of North Carolina (UNC), Pediatric Preclinical Testing Program (PPT), and Coriell Institute (CI). qHTS cell viability assay: Cells were assayed in growth media at a density of 500-1,000 cells/well. Five microliters of cells were dispensed into 1,536-well, white, solid-bottom, TC-treated plates (Greiner Bio One) using a multidrop dispenser and incubated at 37 degrees C, 5% CO2, under a humidified atmosphere for 5 hours. Twenty-three nanoliters of compounds and controls (neutral control DMSO or positive control bortezomib at final concentration of 2.3 µM) were subsequently transferred by Kalypsys pintool. For primary screens, the MIPE collection was tested at 11-point dilutions (final concentrations range from 0.78 nM to 46 µM) and the NPC collection at 8-point dilutions (final concentrations range from 0.59 nM to 46 µM). Compounds tested in follow-up screens were assayed at 11-point dilutions. Cells were incubated for 48 hours, followed by addition of 3 µL of CellTiter-Glo (Promega). After a 15 min incubation at room temperature, samples were analyzed for luminescence intensity using a ViewLux High-throughput CCD imager equipped with clear filters.
`CC(C)(C)NC(=O)[C@H]1CN(Cc2cccnc2)CCN1C[C@@H](O)C[C@@H](Cc1ccccc1)C(=O)N[C@H]1c2ccccc2C[C@H]1O`: the Potency is 18700 nM (active).

For `COc1cc(C)c(Sc2cnc(NC(=O)c3ccc(CNC(C)C(C)C)cc3)s2)cc1C(=O)N1CCN(C(C)=O)CC1` (stereo not given), the “activity change, negative = cytotoxic” value was 3.39%. Turning to `O=c1c2ccccc2nc2n1CCc1c-2[nH]c2ccccc12`, the “activity change, negative = cytotoxic” value is -9.72%. `Cc1ccc(C(=O)Nc2ccc(CN3CCN(C)CC3)c(C(F)(F)F)c2)cc1C#Cc1cnc2cccnn12`: the Potency was 2350 nM (active). As for `O=C(Nc1cn[nH]c1-c1nc2ccc(CN3CCOCC3)cc2[nH]1)NC1CC1`, the Potency was 935 nM (active). `CN(C1CCc2c(c3ccccc3n2CC(=O)O)C1)S(=O)(=O)c1ccc(F)cc1` (stereo not given): the “activity change, negative = cytotoxic” value was -11.1%. `O=C(O)CO.[NH2-].[NH2-].[Pt+2]`: the “activity change, negative = cytotoxic” value was 1.1%. In the case of `O=C(C=Cc1cccc(S(=O)(=O)Nc2ccccc2)c1)NO`, the Potency was 6790 nM (active). Turning to `CC(=O)OCC(=O)[C@@]1(O)[C@H](C)C[C@H]2[C@@H]3C=C(C)C4=Cc5c(cnn5-c5ccccc5)C[C@]4(C)[C@@H]3[C@@H](O)C[C@@]21C`, the Potency is 18700 nM (active).

For the compound `Cc1cc(Nc2cc(NC(=O)c3c(Cl)cccc3Cl)ccn2)nc(N)n1`, the Potency is 1050 nM (active). Take `CC(=O)c1c(C)c2cnc(Nc3ccc(N4CCNCC4)cn3)nc2n(C2CCCC2)c1=O`: the Potency was 18700 nM (active). `CC(C)(O)CCc1ccc(OCc2cc(-c3cccc(OC(F)F)c3)c3ncccc3c2)cc1`: the “activity change, negative = cytotoxic” value is 13.7%. In the case of `O=C(c1cncc(Br)c1)N1CCC(N2CCCC2)CC1`, the “activity change, negative = cytotoxic” value was -8.22%. In the case of `COc1ccc2c(OCc3nnc4ccc(-c5ccccc5)nn34)ccnc2c1`, the “activity change, negative = cytotoxic” value is 6.19%.

For the compound `CCN(CC)CCNC(=O)c1ccc2nc(-c3ccccc3)c(-c3ccc(CN4CCC(n5c(=O)[nH]c6ccccc65)CC4)cc3)nc2c1`, the Potency was 6620 nM (active). For the compound `CC(C)=CCCC(C)=CCCC(C)=CCSc1ccccc1C(=O)O`, the Potency was 3720 nM (active). `N#Cc1c(O)c2c(-c3ccc(-c4ccccc4O)cc3)csc2[nH]c1=O`: the “activity change, negative = cytotoxic” value was 2.27%. For the compound `Cn1c2ccccc2c2c3c(c4c5ccccc5n(CCC#N)c4c21)CNC3=O`, the Potency was 935 nM (active). Turning to `COc1cc(C(C)C)c2c(c1)S(=O)(=O)N(COc1cc(=O)n3cccc(OCCN4CCCCC4)c3n1)C2=O`, the Potency was 26400 nM (active). On the same count and under the same terms, the figure for `CN1CCN(c2ccc3nc(-c4c(N)c5c(F)cccc5[nH]c4=O)[nH]c3c2)CC1` is 5900 nM (active); for `CNC(=O)c1ccccc1Nc1nc(Nc2ccc(N3CCOCC3)cc2OC)ncc1Cl` it is 1180 nM (active); for `CNC(=O)c1c(F)cccc1Nc1nc(Nc2cc3c(cc2OC)CCN3C(=O)CN(C)C)nc2[nH]ccc12` it is 2090 nM (active). For the compound `C1=CCOCc2cc(ccc2OCCN2CCCC2)Nc2nccc(n2)-c2cccc(c2)OCC1`, the Potency was 5260 nM (active). Consider `O=C(O)Cn1nnc(-c2cc(N3CCC(Oc4cc(F)ccc4Br)CC3)no2)n1`, for which the “activity change, negative = cytotoxic” value is -4.8%. `CN1CCN(Cc2ccc(NC(=O)Nc3ccc(Oc4cc(NC(=O)C5CC5)ncn4)cc3)cc2C(F)(F)F)CC1`: the Potency is 590 nM (active). Turning to `COc1ccc(C=Cc2cc(OC)c(OC)c(OC)c2)cc1O`, the Potency was 935 nM (active). In the case of `CCn1nnc2c(N3CCOCC3)nc(-c3ccc(NC(=O)Nc4ccc(C(=O)N5CCN(C)CC5)cc4)cc3)nc21`, the Potency is 148 nM (active).

As for `COc1cc(C(=O)N2CCC(N3CCN(C)CC3)CC2)ccc1Nc1ncc2c(n1)N(C)c1ccccc1C(=O)N2C`, the Potency is 10500 nM (active). Consider `CCCCc1nc2cc(C=CC(=O)NO)ccc2n1CCN(CC)CC`, for which the Potency was 29.6 nM (active). As for `Nc1ccccc1NC(=O)c1ccc(CNc2nccc(-c3cccnc3)n2)cc1`, the Potency was 2350 nM (active). The same measure, in the same setting: the figure for `CC(C)C[C@H](NC(=O)CNC(=O)c1cc(Cl)ccc1Cl)B(O)O` is 18700 nM (active); for `Nc1nc(NCCNc2ncc(-n3ccnc3)c(-c3ccc(Cl)cc3Cl)n2)ccc1[N+](=O)[O-]` it is 26400 nM (active); for `COc1cc(Nc2ncc(F)c(Nc3ccc4c(n3)N(COP(=O)(O)O)C(=O)C(C)(C)O4)n2)cc(OC)c1OC` it is 1180 nM (active). Turning to `C[C@H]1C[C@@H]2[C@@H]([C@@H](O)C[C@@]3(C)[C@H]2CC[C@]3(O)C(=O)CO)[C@@]2(C)C=CC(=O)C=C12`, the “activity change, negative = cytotoxic” value is -12.9%. Take `CN1CCN(c2cc(C(=O)Nc3ccc4c(c3)-c3c(c(C(N)=O)nn3-c3ccc(F)cc3)CC4)c(Cl)cn2)CC1`: the Potency is 16600 nM (active). On to `O=C(NCCS(=O)(=O)c1ccc(C(F)(F)F)cn1)c1ccc(Cl)cc1`, for which the “activity change, negative = cytotoxic” value is 15.6%. For the compound `Cc1[nH]c2ccccc2c1CCNCc1ccc(C=CC(=O)NO)cc1`, the Potency was 264 nM (active).

As to `COCCn1c2c([n+](Cc3cnccn3)c1C)C(=O)c1ccccc1C2=O`, the Potency is 37.2 nM (active). Regarding `CC(C)(O)c1cc2nc(-c3cnc(N)nc3)nc(N3CCOCC3)c2s1`, the Potency was 235 nM (active). On the same count and under the same terms, next, `C=CC(=O)Nc1cccc(Oc2nc(Nc3ccc(N4CCN(C)CC4)cc3OC)ncc2Cl)c1`: 6620 nM (active).
